Measured values as given in PubChem BioAssay (NCATS).
Results filed as inconclusive are left out. Calls of active or inactive are those of the source. Calls follow the shape of the dose curve; as a rule, active = well fitted inhibition curve with a large enough effect; inconclusive = small, poorly fitted or top-dose-only effect; inactive = flat fitted curve, though single readings scatter.

Legend:
CRL-7250 = normal cell line; test: Cytotoxic Profiling of Annotated Libraries Using Quantitative High-Throughput Screening (AID 1296008); settings: Five cell lines viability, CellTiter-Glo ATP luminescence, 48-72 h; max response: stronger effect = lower value; as to max response: % is scaled to controls: 0 for no effect and ±100 for the full control effect
Outline: (§1)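 Cytotoxicity was measured as CellTiter-Glo ATP luminescence, read after 10 min at room temperature. Compound treatment of the cells lasted 48 or 72 hr at 37 degrees Celsius in a qHTS format.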

HEK293 = test: as above; settings: Five cell lines viability, CellTiter-Glo ATP luminescence, 48-72 h; max response: stronger effect = lower value
Outline: as §1

HaCat [1] = test: as above; settings: Five cell lines viability, CellTiter-Glo ATP luminescence, 48-72 h; max response: stronger effect = lower value
Outline: as §1

KB-3-1 = test: as above; settings: Five cell lines viability, CellTiter-Glo ATP luminescence, 48-72 h; max response: stronger effect = lower value
Outline: as §1

NIH3T3 = test: as above; settings: Five cell lines viability, CellTiter-Glo ATP luminescence, 48-72 h; max response: stronger effect = lower value
Outline: as §1

HACAT [2] = test: qHTS assay to identify novel small-molecules to repurpose for Merkel cell carcinoma treatment (AID 1296009); settings: MCC and control cell lines, CellTiter-Glo viability, 72 h; at 44.8 µM (top of the series) unless noted
Outline: (§2)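 After compound transfer in DMSO, plates were kept 72 hr at 37 degree celsius. Luminescent ATP signal from CellTiter-Glo served as viability measure, normalized against DMSO and no-cell controls.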

HEK293T = test: as above; settings: MCC and control cell lines, CellTiter-Glo viability, 72 h; series mostly up to 44.8 µM
Outline: as §2
Also: nearly all actives have a fitted effect of over 60% in size.

COc1ccc2c3c1O[C@H]1C[C@@H](O)C=C[C@@]31CCN(C)C2
inactive: outcome (CRL-7250) | outcome (HEK293) | outcome (HaCat [1]) | outcome (KB-3-1) | max response (NIH3T3) -4.93% | outcome (HACAT [2]) | Potency (HEK293T)

O=C(O[C@H]1[C@@H]2C=CO[C@@H](O[C@@H]3O[C@H](CO)[C@@H](O)[C@H](O)[C@H]3O)[C@@H]2[C@@]2(CO)O[C@@H]12)c1ccc(O)c(O)c1
inactive: outcome (CRL-7250) | outcome (HEK293) | outcome (HaCat [1]) | max response (KB-3-1) 4.32% | outcome (NIH3T3) | outcome (HACAT [2]) inactive [at 17.4 µM] | Potency (HEK293T)

NCc1c[nH]c(=S)n1C1CCc2c(F)cc(F)cc2C1 (centres undefined)
inactive: max response (CRL-7250) -1.6% | outcome (HEK293) | outcome (HaCat [1]) | max response (KB-3-1) -6.7% | outcome (NIH3T3) | outcome (HACAT [2]) | Potency (HEK293T)

C[C@H]1[C@H](C)CC[C@]2(C(=O)O[C@@H]3O[C@H](CO)[C@@H](O)[C@H](O)[C@H]3O)CC[C@]3(C(=O)O)C(=CCC4[C@@]5(C)CC[C@H](O[C@@H]6O[C@H](CO)[C@@H](O)[C@H](O)[C@H]6O)C(C)(C)C5CC[C@]43C)[C@H]12 (some centres undefined)
inactive: max response (CRL-7250) 3.01% | outcome (HEK293) | outcome (HaCat [1]) | max response (KB-3-1) 2.34% | max response (NIH3T3) -5.27% | outcome (HACAT [2]) inactive [at 9.27 µM] | outcome (HEK293T) inactive [at 9.27 µM]

CC1CCC2(NC1)OC1C(=O)C3C4CCC5CC(O[C@@H]6O[C@H](CO)[C@@H](O)[C@H](O)[C@H]6O[C@@H]6O[C@@H](C)[C@H](O)[C@@H](O)[C@H]6O)CCC5(C)C4CCC3(C)C1C2C (some centres undefined)
inactive: outcome (CRL-7250) | outcome (HEK293) | outcome (HaCat [1]) | max response (KB-3-1) -4.49% | max response (NIH3T3) -2.88% | outcome (HACAT [2]) inactive [at 17.4 µM] | Potency (HEK293T)

C=C(C(=O)O)C1CCC(C)C2CCC(=O)OC2(C)C1 (centres undefined)
inactive: max response (CRL-7250) 4.24% | outcome (HEK293) | outcome (HaCat [1]) | max response (KB-3-1) 6.53% | max response (NIH3T3) 0.163% | outcome (HACAT [2]) | Potency (HEK293T)

COc1cc(C2c3cc(O)c(OC)cc3CC(CO)C2CO)ccc1O (centres undefined)
inactive: outcome (CRL-7250) | outcome (HEK293) | outcome (HaCat [1]) | outcome (KB-3-1) | outcome (NIH3T3) | outcome (HACAT [2]) | Potency (HEK293T)

C/C(=C/CO)CC[C@@H]1[C@@]2(C)CCC[C@](C)(C(=O)O)C2CC[C@@]1(C)O (some centres undefined)
inactive: max response (CRL-7250) 2.67% | outcome (HEK293) | outcome (HaCat [1]) | max response (KB-3-1) 3.08% | max response (NIH3T3) -1.08% | outcome (HACAT [2]) | Potency (HEK293T)

OCCc1ccc(O[C@@H]2O[C@H](CO)[C@@H](O)[C@H](O)[C@H]2O)c(O)c1
inactive: max response (CRL-7250) 1.68% | outcome (HEK293) | outcome (HaCat [1]) | outcome (KB-3-1) | max response (NIH3T3) -4.15% | outcome (HACAT [2]) | Potency (HEK293T)

COC(=O)[C@@]1(O)C=CC[C@@H]2[C@@]3(C)C[C@@H](c4ccoc4)OC(=O)[C@H]3CC[C@]21C
inactive: outcome (CRL-7250) | outcome (HEK293) | outcome (HaCat [1]) | max response (KB-3-1) 0.0207% | outcome (NIH3T3) | outcome (HACAT [2]) | Potency (HEK293T)

CCC(C)C(=O)O[C@@H]1[C@@H](O)[C@@H](O[C@H]2O[C@H](CO)[C@@H](O)[C@H](O)[C@H]2O)O[C@H](CO)[C@H]1O (some centres undefined)
inactive: outcome (CRL-7250) | outcome (HEK293) | outcome (HaCat [1]) | outcome (KB-3-1) | outcome (NIH3T3) | outcome (HACAT [2]) inactive [at 17.4 µM] | Potency (HEK293T)

O=C(O)C[C@H]1CCC(=O)[C@@H]1C/C=C\CCOC1OC(CO)C(O)C(O)C1O (some centres undefined)
inactive: max response (CRL-7250) -7.42% | outcome (HEK293) | outcome (HaCat [1]) | max response (KB-3-1) 1.25% | outcome (NIH3T3) | outcome (HACAT [2]) | Potency (HEK293T)

CC(C)CC(=O)n1cc(C(N)=O)c(=O)cc1C(O)c1ccccc1 (centres undefined)
inactive: outcome (CRL-7250) | outcome (HEK293) | outcome (HaCat [1]) | outcome (KB-3-1) | max response (NIH3T3) 0.668% | outcome (HACAT [2]) | Potency (HEK293T)

C[C@@H]1CC[C@]2(C(=O)O[C@@H]3O[C@H](CO)[C@@H](O)[C@H](O)[C@H]3O)CC[C@]3(C)C(=CCC4[C@@]5(C)C[C@@H](O)[C@H](O)C(C)(C)C5CC[C@]43C)C2[C@]1(C)O (some centres undefined)
inactive: outcome (CRL-7250) | outcome (HEK293) | outcome (HaCat [1]) | max response (KB-3-1) 0.448% | outcome (NIH3T3) | outcome (HACAT [2]) inactive [at 17.4 µM] | Potency (HEK293T)

COc1ccc2c(c1O)OC[C@H]1c3ccc(O)cc3O[C@@H]21
inactive: max response (CRL-7250) 2.17% | outcome (HEK293) | outcome (HaCat [1]) | outcome (KB-3-1) | outcome (NIH3T3) | outcome (HACAT [2]) | Potency (HEK293T)

CC(=O)OC[C@@]12[C@H](O)C[C@@H](C)[C@]3(C[C@@H](c4ccoc4)OC3=O)[C@H]1C[C@H](O)C[C@]21CO1
inactive: outcome (CRL-7250) | outcome (HEK293) | outcome (HaCat [1]) | outcome (KB-3-1) | outcome (NIH3T3) | outcome (HACAT [2]) inactive [at 17.4 µM] | Potency (HEK293T)

O=C(c1ccc(F)cc1)C1CCN(CCn2c(=O)nc3n(c2=O)CCCC3)CC1
inactive: max response (CRL-7250) 3.3% | outcome (HEK293) | outcome (HaCat [1]) inactive; activator | max response (KB-3-1) -0.742% | max response (NIH3T3) -0.166% | outcome (HACAT [2]) inactive; activator | Potency (HEK293T)
